An excerpt weighted towards active compounds, which were near 3% of everything screened.
Wnt bcat act: Wnt/beta-catenin pathway activators, primary screen, cell-based, plate reader, single point. Wnt/beta-catenin reporter cell assay, activator. activation, % at 9.35 µM. hit rate 1.2% among 300,000. AID 743398, 2014; in the data active means activation above about 30%, passing the limit was not always enough; inconclusive means no clear call, values can overlap the other calls;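 further: 0% = neutral control wells and 100% = positive control wells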
MITF TRPM1 HTS: activators of MITF-driven TRPM1 promoter reporter, primary screen, cell-based, SK-MEL-5, luciferase, single point. SK-MEL-5 TRPM1-promoter luciferase, 24 h; % of positive control, neutral wells = 0. hit rate 0.75% among 300,000. activation, % at 12.5 µM;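 active means mean activation of at least 80% with every replicate also reaching 80%; inconclusive means mean reaches 80% but some replicate falls short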;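 further: 0% = neutral control wells and 100% = parthenolide positive control wells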
Statin myotox sup: suppressors of statin myotoxicity in C2C12 myotubes, primary screen, cell-based, single point, plate reader; C2C12 myotubes + simvastatin, ATP luminescence, 48 h; scaled: DMSO 0, geranylgeraniol control 100; rescue of ATP level, % at 7.49 µM; hit rate 0.78% among 330,000; AID 602340, 2012;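 active means mean ATP rescue above about 67%, or every replicate alone reaching that limit, limit read from the data, passing the limit was not always enough; inconclusive means no clear call, values can overlap the other calls; inactive means mean under the limit and some replicate under it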;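 further: myotubes were challenged with 10 µM simvastatin during compound exposure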
esBAF inh: Bmi1 luciferase reporter increase in mESCs, primary screen, esBAF inhibitor project, mouse ES cells, Bmi1 luciferase knock-in, single point. 24 h; 100% = twice the neutral-well signal. reporter increase, % at 12.5 µM. hit rate 2% among 350,000; in the data active means activation above about 40%; inconclusive means no clear call, values can overlap the other calls;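 further: 0% = median of the plate's neutral control wells and 100% = double that signal; a rise in the Bmi1 reporter signal indicates esBAF inhibition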
* hit, by the source's call; ? = inconclusive; · = no result given.

SMILES	Wnt bcat act	MITF TRPM1 HTS	Statin myotox sup	esBAF inh
Cc1ccc(SCC(=O)Nc2ccc(-c3nc4ccccc4[nH]3)cc2)cc1	-2	-6	-9	61*
O=C(COc1ccccc1Cl)c1ccc[nH]1	25	44	·	·
O=C(C[C@@H]1CC[C@H]2[C@@H](COC[C@H](O)CN2S(=O)(=O)c2ccc(F)cc2)O1)N[C@@H]1CCN(Cc2ccccc2)C1	·	·	0	3
C[C@H](CO)N1C[C@H](C)[C@@H](CN(C)C(=O)Nc2ccccc2)Oc2ncc(C#CC3CCCC3)cc2C1=O	·	·	78*	-2
COc1ccc(C(=O)Nc2nnc(-c3ccccc3)s2)cc1	9	22	4	47*
CCn1cnc2cc(NCc3ccc(Br)cc3)ccc21	36*	·	·	·
CCC(=O)N1[C@@H]2Cn3c(ccc(C4=CCCC4)c3=O)[C@H]1[C@@H](C(=O)N[C@@H](C)c1ccccc1)[C@@H]2CO	·	·	1	-1
COC(=O)c1[nH]c2ccc(C)cc2c1NC(=O)CN1CCN(C(=O)c2ccccc2)CC1	0	-15	96*	3
O=C(Nc1ccc(Cl)cc1)C1C2CCCCC21 (stereo unspecified)	20	·	0	72*
COc1ccc(OC)c(C2C(C#N)=C(N)N(N(C)C)C3=C2C(=O)CC(C)(C)C3)c1 (stereo unspecified)	0	4	·	·
Cc1cccc(C(=O)N2CCC(n3nnc4cc(F)ccc43)CC2)c1	·	-3	134*	5
Cn1cc(CNC(=O)c2ccc3nc(Cc4ccccc4F)oc3c2)cn1	13	84*	·	·
COc1ccc(NC(=O)Nc2ccc(F)c(F)c2)c(OC)c1	1	-71	·	·
O=C(OCc1ccccc1)c1cccc(-c2nnc(-c3ccccc3)o2)c1	·	23	-32	27
CO[C@@H]1CN(C)C(=O)c2cc(NC(=O)c3ccccc3F)ccc2OC[C@H](C)N(CC2CCOCC2)C[C@@H]1C	·	·	-13	5
CO[C@@H]1CN(C)C(=O)c2ccc(NC(=O)C3CCCCC3)cc2OC[C@@H](C)N(C(=O)Nc2ccc(C(F)(F)F)cc2)C[C@H]1C	·	·	4	16
c1ccc2c(c1)NC1(CCCCC1)n1c-2nc2ccccc21	10	58	·	23
O=C(NNc1ccc(Cl)cc1)c1c(F)cccc1Cl	0	·	11	-1
O=c1c(N=Nc2ccccc2)c[nH]n1-c1ccccc1	45*	·	1	18
CC(C)c1ccc(NC(=O)C(c2ccccc2)N2CC(=O)Nc3ccccc32)cc1 (stereo unspecified)	15	·	-10	66*
O=c1[nH]nc(Cc2ccc(Cl)cc2)c2ccccc12	-2	10	20	12
O=C(c1ccc(-c2ccc([N+](=O)[O-])cc2)o1)N1CCCCC1	75*	51	·	·
c1ccc(Cn2nnc(-c3ccccc3)n2)cc1	22	48	15	44*
O=C(NCc1ccco1)C1OCCc2ccccc21 (stereo unspecified)	0	·	-2	-3
CCc1ccc(C(=O)c2cncc(Br)c2)cc1	20	63	-3	46*
SMILES	Wnt bcat act	MITF TRPM1 HTS	Statin myotox sup	esBAF inh
CN1CCN(C(c2ccccn2)c2cc(Cl)c3cccnc3c2O)CC1 (stereo unspecified)	58*	-17	-2	5
CC(C)(C)c1ccc(C(=O)Nc2cccnc2)cc1	0	·	-17	27
Cc1ccc(O)c(-n2nc3ccccc3n2)c1	10	?	4	43*
O=C(C1CCC1)N1CC[C@@H]2[C@H]1c1cc(-c3cccc(F)c3)ccc1N[C@@H]2CO	·	·	-18	0
O=C(CSc1nnc(-c2ccccn2)o1)Nc1ccccc1F	37*	12	-8	-9
c1ccc(CNc2nc3ccccc3[nH]2)cc1	20	83*	-33	15
Cc1noc(C)c1S(=O)(=O)Nc1ccc2c(c1)CC(=O)N([C@@H](C)CO)C[C@H](C)[C@H](CN(C)C)O2	·	·	1	2
C[C@@H]1CN([C@H](C)CO)C(=O)c2cc(-c3cccnc3)cnc2O[C@@H]1CN(C)Cc1ccccc1	·	·	7	·
C/C=C/c1ccc2c(c1)O[C@@H](CN(C)C(C)=O)[C@H](C)CN([C@H](C)CO)S2(=O)=O	·	·	-1	6
O=C(C[C@H]1C[C@H]2c3cc(NC(=O)C4CCOCC4)ccc3O[C@H]2[C@H](CO)O1)NCCc1ccccc1	·	·	-2	-3
C[C@H](CO)N1C[C@H](C)[C@@H](CN(C)Cc2cccc(F)c2)Oc2cc(-c3ccc(F)cc3)ccc2S1(=O)=O	·	·	-68	3
C[C@H](CO)N1C[C@H](C)[C@H](CN(C)Cc2ccc(C(=O)Nc3ccccc3N)cc2)Oc2ccc(NS(=O)(=O)c3ccccc3)cc2C1=O	·	·	17	-20
CSc1ccccc1OCc1cc(C(=O)N(C)Cc2ccc3nsnc3c2)no1	35*	78	3	28
O=C(COC(=O)c1ccccc1Cl)NCc1cccs1	-1	·	2	2
CCCSc1nc(N)nc(-c2cccs2)c1C#N	·	76	3	48*
Cc1ccn2c(=O)nc(SCC(=O)c3ccccc3)nc2c1	28	75	1	42*
COc1ccc(/C=N/Nc2ccccn2)c(OC)c1OC	8	33	·	·
C=CCn1c2ccccc2c(=O)c2cc(C#CC3(O)CCCCC3)ccc21	8	69	-46	3
CCN(c1ccccc1)S(=O)(=O)c1cnc[nH]1	·	1	88*	-7
CCOC(=O)c1sc2nc(C3CC3)cc(-c3ccc(F)cc3)c2c1N	-4	-9	13	-8
CC(C)C#Cc1ccc2c(c1)O[C@H](CN(C)Cc1cncnc1)[C@H](C)CN([C@H](C)CO)S2(=O)=O	·	·	-13	2
COc1ccc(C(=O)/C=C/c2cc(C(=O)O)cc3c2OCOC3)c(O)c1	0	-6	11	59*
CC(=O)N[C@H]1CC[C@@H](CCNC(=O)C2CC2)O[C@H]1CO	·	·	9	1
COc1ccc(C(=O)OCC(=O)N2CCN(C(=O)c3ccco3)CC2)cc1OC	-2	-9	88*	·
CC1CCN(c2oc(-c3ccccc3Cl)nc2C#N)CC1	15	94*	·	53*
O=C(COc1ccccc1)Nc1ccc(S(=O)(=O)N2CCCCCC2)cc1	·	·	0	-1
C[C@@H]1CN([C@H](C)CO)C(=O)Cc2cc(NS(=O)(=O)c3ccc(F)cc3)ccc2O[C@@H]1CN(C)Cc1ccc2c(c1)OCO2	·	·	20	-6
COc1ccc(CN(C(=O)c2cc3ccccc3oc2=O)C2CCS(=O)(=O)C2)cc1 (stereo unspecified)	22	·	·	·
C=CCn1c(=N)c(C#N)cc2c(=O)n3ccccc3nc21	·	-8	94*	1
